In PubChem BioAssay (NCI):
The panel holds about 79,000 compounds, 15% with a hit somewhere; the sample as a whole holds those more often. Values without a mark were called inactive. The source made the active and inactive calls. No stated cut-off is given here; in the data, active means growth inhibition above about 70%; inactive means the rest.

Legend:
[1] = NCI Yeast Anticancer Drug Screen. Data for the rad50 strain (AID 155);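 further: 0% = growth of vehicle-only cultures of the same strain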; details: S. cerevisiae rad50 strain growth inhibition; at 50.0 µM; hits give high values
Outline: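 Readout: growth inhibition relative to vehicle-treated cultures. Compound exposure was carried out in a genetically defined yeast strain deficient in DNA damage repair.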

[2] = NCI Yeast Anticancer Drug Screen. Data for the mec2-1 strain (AID 157); details: S. cerevisiae mec2-1 strain, at 50.0 µM, hits give high values
Outline: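 Readout is yeast growth inhibition, normalised to vehicle-treated controls, in the mec2-1 strain exposed to compound.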

[3] = NCI Yeast Anticancer Drug Screen. Data for the sgs1 mgt1 strain (AID 161);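 further: 0% = growth of cultures given vehicle only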; details: S. cerevisiae sgs1 mgt1 strain, at 50.0 µM, hits give high values
Outline: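 Compounds are added to genetically altered yeast, and growth is compared with cultures given vehicle alone to give percent inhibition.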

[4] = NCI Yeast Anticancer Drug Screen. Data for the cln2 rad14 strain (AID 165);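 further: 0% = growth equal to vehicle treated cultures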; details: S. cerevisiae cln2 rad14 strain, at 50.0 µM, hits give high values
Outline: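 Relative to vehicle controls, growth inhibition of compound-treated cln2 rad14 yeast was recorded.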

[5] = NCI Yeast Anticancer Drug Screen. Data for the bub3 strain (AID 167); details: S. cerevisiae bub3 mutant strain, at 50.0 µM, hits give high values
Outline: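 Readout: yeast growth inhibition, expressed relative to vehicle-only wells. The test organism is a mutant strain from a panel with lesions in DNA repair or checkpoint genes.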

[6] = NCI Yeast Anticancer Drug Screen. Data for the mlh1 rad18 strain (AID 175); details: S. cerevisiae mlh1 rad18 strain growth inhibition; at 50.0 µM; hits give high values
Outline: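 Test agents were incubated with a yeast strain of defined genotype (DNA damage repair defect). Inhibition of growth was derived by comparison with vehicle-exposed cultures.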

SMILES	growth inhibition [1]	growth inhibition [2]	growth inhibition [3]	growth inhibition [4]	growth inhibition [5]	growth inhibition [6]
Oc1c(Cl)cc(Cl)cc1C1Nc2ccccc2-n2cccc21 (configuration not stated)	-5.2%	-11.8%	0.4%	8.95%	9.25%	8.2%
Cn1c(=O)sc2ccccc21	19.4%	-18.2%	14.3%	15.1%	-8.8%	25.6%
Cc1cccc(C)c1N=O	-6.25%	-15.2%	-7.45%	22.8%	1.15%	-16.1%
COc1ccc(Cc2ccc3[nH]c(=O)cc(C)c3c2)cc1S(=O)(=O)O	33.8%	-17.6%	-15.5%	41.7%	-17.7%	8.95%
Nc1nc(N)c(-c2ccc(Cl)cc2)c(CCC(=O)Nc2cccc(C(F)(F)F)c2)n1	-25.2%	-3.55%	-30%	-0.25%	-17.1%	-21.1%
CCC(C1=CCCCC1)c1nc2c([nH]1)c(=O)n(C)c(=O)n2C (configuration not stated)	7.95%	8.5%	23.6%	8.65%	17.6%	45.5%
CC1=NN(c2ccc([N+](=O)[O-])cc2)C(=O)C1	25.6%	0.25%	22.6%	6.1%	25.6%	36.9%
Cn1ncc(=O)[nH]c1=O	-15.2%	-5.2%	-23.4%	10.1%	-9.85%	-10.3%
O=Cc1ccc(N2CCCCC2)cc1	4.05%	7.95%	-13.2%	-24.2%	-8.25%	-4.45%
CN(C)c1ccc(/C=C2/CC(=O)N(c3ccccc3)C2=O)cc1	16.3%	1.15%	25.1%	-35.3%	-0.9%	15.6%
CC(=O)c1cccc(C(C)=O)n1	-24.2%	-36.1%	-35.9%	18.1%	-19.8%	9.6%
O=S(=O)(c1ccc(Br)cc1)S(=O)(=O)c1ccc(Br)cc1	-22.6%	0.7%	-23.1%	-13.9%	23.2%	-16.1%
CC(=O)Nc1ccc(/C=C2/C(=O)ON=C2C)cc1	6.75%	6.6%	6%	11.8%	3.95%	13.4%
CCOC1(c2ccccc2)c2ccccc2Sc2ccccc21	-12.5%	12.7%	5.5%	-6.1%	14.4%	16.3%
COc1ccc(/C=C2/CCOC2=O)cc1	44.1%	18.7%	11.4%	-9.3%	-2.6%	28.8%
CNc1nc(Cl)cc2nc(Cl)cn12	-2.15%	15.8%	-18.6%	-12.1%	8.3%	4.55%
CC[N+](CC)(CCO)CCCCCCCCCC[N+](CC)(CC)CCO	29.6%	-4.15%	10.6%	-15.3%	-1.15%	9.2%
O=c1oc2ccc(Br)cc2cc1-n1nnc2ccccc21	-0.45%	-6.55%	2.45%	0.6%	15.9%	5.55%
CCOC(=O)CCC[Si](CC)(CC)CC	13.9%	12.3%	1.5%	-22.1%	-15%	5.9%
CN1CCN(C2CCCc3ccccc3C2=O)CC1 (configuration not stated)	21.9%	-10.6%	4.75%	-36%	-15.5%	13.4%
O=C(OCc1ccccc1)N(Cc1ccccc1)S(=O)(=O)c1ccccc1	26.1%	34.8%	14.9%	5.5%	13.6%	0.4%

SMILES	growth inhibition [1]	growth inhibition [2]	growth inhibition [3]	growth inhibition [4]	growth inhibition [5]	growth inhibition [6]
CCOC(=O)Cc1n[nH]c(=O)c2ccccc12	-21.6%	1.4%	1.2%	-21.4%	-21.8%	-6.95%
Cc1ccc(NC(=O)Oc2ccc(Br)cc2Br)c([N+](=O)[O-])c1	9.3%	-1.5%	13.7%	11.2%	4.55%	-6.9%
CN(C)Cc1cc(N=Nc2ccccc2)ccc1O	-23.4%	-12.2%	-12.4%	9.4%	4.9%	-19.4%
C=C1CC(C)(C)CN(Cc2ccc([N+](=O)[O-])cc2)C(C(=O)OC)=C1C(=O)OC	20.4%	-2.55%	24.4%	16.8%	-13.8%	13.2%
Cc1ccc(N=Nc2c(N)nc(N)[nH]c2=O)c(C)c1	14.9%	-4.8%	-11.9%	9.6%	15.7%	19.8%
COc1ccc(I)cc1	-1.85%	-15.8%	3.65%	-2.2%	-3.5%	2.35%
N#CC1OC1c1ccccn1 (configuration not stated)	-6.25%	7.05%	-12.3%	9.05%	5.35%	-21.6%
CC(=O)CC(=O)c1cc(C(C)=O)c(O)c(C(C)=O)c1	-11.8%	0.75%	11%	-3.3%	-11.1%	7.8%
COc1ccc(N=C(N)N2CCCc3ccccc32)cc1	-5.25%	17.9%	0.55%	-84.9%	1.4%	0.4%
CCOC(=O)CCC(=O)N(CC)CC	8.7%	16.6%	16.4%	9.9%	-10.9%	-13%
O=C(O)CSc1n[nH]c(-c2ccccc2O)n1	-1.1%	2.5%	17.8%	17.5%	9.6%	7.25%
Cc1ccc2nc(N=C(N)N)[nH]c2c1	-16.5%	-33.1%	2.75%	1.1%	-14.3%	-12.6%
Cc1ccc(/C=N/NC(=O)c2ccc(C)cc2)cc1	-14.9%	-10.2%	-4.5%	-13.7%	-16.2%	-11.9%
c1ccc(C2OC3C4COC(O4)C3O2)cc1 (configuration not stated)	-24.7%	-19.9%	-15.4%	-19.1%	-1.75%	-9.7%
C=C1CC(C)(COc2cc(=O)oc3ccccc23)OC1=O (configuration not stated)	51%	30.3%	53.2%	38.5%	25.6%	40.5%
CC(C)c1nnnn1C12CC3CC(CC(C3)C1)C2	2.75%	-13.2%	1%	-17.4%	-3.3%	11.5%
COC(=O)C1=C(C(=O)OC)C2(C(=O)OC)OC1(OC)C(C1(C(=O)OC)C(C(=O)OC)=C1C(=O)OC)=C2C(=O)OC (configuration not stated)	16%	14.2%	8.9%	16.1%	1.25%	9.7%
O=COC1CC2CC1c1ccccc12 (configuration not stated)	4.8%	-9.7%	-1.7%	-7.8%	-3.85%	6.8%
NC(Cc1ccc(O)c(O)c1)C(=O)OCc1ccccc1 (configuration not stated)	67.6%	60.7%	68.8%	58.4%	38.5%	65.8%
O=C(O)C(C(=O)O)C(c1ccccc1)c1ccccc1Br (configuration not stated)	5.15%	17.1%	28.1%	-184%	23.9%	29.5%
COC(=O)c1ccc(/C=C(\c2ccc([N+](=O)[O-])o2)S(=O)(=O)c2ccc(NC(C)=O)cc2)o1	84.7% (active)	66%	90.8% (active)	71.7% (active)	34.8%	88.5% (active)
